Source: PubChem BioAssay (EPA / NIEHS)
Records with an inconclusive call do not appear. Calls of active or inactive are those of the source. Rule for the calls, unless noted: active = hit-call score of the fitted dose curve at least 0.9, where 1 is the maximum; inconclusive = response in the unintended direction; inactive = score below 0.9.

Columns and labels:
[1] = TOX21_p53_BLA_p2_viability: Viability Assessment in the Tox21 HCT-116 p53 Agonism Beta-lactamase Assay, Phase 2 (AID 2283591);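 note: actives lower the ATP signal meaning cytotoxicity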
Outline: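 HCT116 p53-bla cells, 4000/well, dosed after 5 h plating (217-fold dilution of DMSO stocks) and incubated 16 h at 37C. Viability taken as cellular ATP by CellTiter-Glo luminescence after 30 min RT; signal loss marks cytotoxicity.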

[2] = target: Cellular tumor antigen p53 (Homo sapiens) (UniProt P04637); assay: TOX21_p53_BLA_p2_ratio: Tox21 HCT-116 p53 Agonism Beta-lactamase Assay, Ratio, Phase 2 (AID 2283592)
Outline: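 Ratio endpoint: beta-lactamase cleavage of CCF4-AM, blue (460 nm) over green (530 nm). HCT116 reporter line; 16 h treatment, 37C; substrate 2 h RT.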

[3] = TOX21_p53_BLA_p3_viability: Viability Assessment in the Tox21 HCT-116 p53 Agonism Beta-lactamase Assay, Phase 3 (AID 2283593);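 note: cells exposed to compound for 16 h before reading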
Outline: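 HCT116 cells, 4000/well, dosed 5 h after plating by pin transfer (217-fold dilution from DMSO stock) and incubated 16 h at 37C, 5% CO2. Viability read as ATP luminescence with CellTiter-Glo after 30 min at room temperature.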

[4] = target: Cellular tumor antigen p53 (Homo sapiens) (UniProt P04637); assay: TOX21_p53_BLA_p3_ratio: Tox21 HCT-116 p53 Agonism Beta-lactamase Assay, Ratio, Phase 3 (AID 2283596)
Outline: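 Cells were seeded at 4000/well, rested 5 h at 37C, then dosed with DMSO compound solutions (217-fold dilution) for 16 h. CCF4-AM substrate was loaded for 2 h at room temperature, and the 460/530 nm emission ratio was fitted for gain of signal versus DMSO.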

[5] = target: Cellular tumor antigen p53 (Homo sapiens) (UniProt P04637); assay: TOX21_p53_BLA_p5_ratio: Tox21 HCT-116 p53 Agonism Beta-lactamase Assay, Ratio, Phase 5 (AID 2283599)
Outline: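 HCT-116 p53-bla cells (4000/well) plated 5 h, dosed with compound (217-fold DMSO dilution) for 16 h at 37 C; CCF4-AM substrate 2 h at room temperature. Activity is the 460/530 nm emission ratio (405 nm excitation), fitted in gain-of-signal direction versus DMSO.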

[6] = TOX21_p53_BLA_p5_viability: Viability Assessment in the Tox21 HCT-116 p53 Agonism Beta-lactamase Assay, Phase 5 (AID 2283600)
Outline: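 Luciferase-coupled ATP quantitation of cells treated for 16 h (37C, 5% CO2) with test chemicals delivered in DMSO via a 217-fold dilution; 4000 cells/well; reagent incubated 30 min at room temperature before luminescence reading.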

[7] = TOX21_p53_BLA_p4_viability: Viability Assessment in the Tox21 HCT-116 p53 Agonism Beta-lactamase Assay, Phase 4 (AID 2283597);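 note: hits lower the luminescence signal meaning cytotoxicity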
Outline: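 Cytotoxicity was inferred from loss of CellTiter-Glo luminescence. HCT116 cells had been dosed with compounds after 5 h plating, incubated 16 h at 37C and 5% CO2, and exposed to the CCF4-AM substrate for 2 h.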

[8] = target: Cellular tumor antigen p53 (Homo sapiens) (UniProt P04637); assay: TOX21_p53_BLA_p4_ratio: Tox21 HCT-116 p53 Agonism Beta-lactamase Assay, Ratio, Phase 4 (AID 2283601)
Outline: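 HCT-116 p53 beta-lactamase reporter cells (4000/well) preincubated 5 h, then compound (217-fold dilution of DMSO stock) for 16 h at 37C. CCF4-AM substrate added 2 h at room temperature; 460/530 nm emission ratio fitted upward versus DMSO.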

[9] = CCTE_Harrill_HTTr_Viability_MCF7: CCTE's 6-hour Cell Viability Assessment for the High-Throughput Transcriptomics (HTTr) Platform, in MCF-7 cells cultured in DMEM + 10% fetal bovine serum, Harrill Lab (AID 2284010; active = hit-call score of the fitted dose curve at least 0.9, where 1 is the maximum; inactive = score below 0.9)
Outline: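 Propidium iodide exclusion, imaged by high-content analysis, gauged viability after a six-hour exposure across eight concentrations. Cells were MCF-7 grown in DMEM with 10% fetal bovine serum; fits run in both directions against DMSO.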

[10] = CCTE_Harrill_HTTr_Apoptosis_MCF7: CCTE's 6-hour Apoptosis Assessment for the High-Throughput Transcriptomics (HTTr) Platform, in MCF-7 cells cultured in DMEM + 10% fetal bovine serum, Harrill Lab (AID 2284011; active = hit-call score of the fitted dose curve at least 0.9, where 1 is the maximum; inactive = score below 0.9)
Outline: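 MCF-7 cells in DMEM + 10% fetal bovine serum were exposed to chemicals for 6 hours over an eight-point dilution series. Caspase-3/7 activation was imaged by high content imaging with CellEvent Caspase 3/7 Green; bidirectional fitting used DMSO as baseline.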

[11] = CCTE_Harrill_HTTr_CellCount_MCF7: CCTE's Cell Proliferation Assessment for the High-Throughput Transcriptomics (HTTr) Platform, Harrill Lab (AID 2284012);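 note: cells exposed to compound for six hours; intended direction is loss of nuclei count meaning fewer cells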
Outline: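 Cell count from high-content imaging of Hoechst-labeled nuclei serves as viability/growth readout. Chemicals were applied to MCF-7 cells in eight concentrations for six hours, with fitting in both directions relative to DMSO.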

[12] = TOX21_PR_BLA_Followup_Agonist_viability: Viability Assessment in the Tox21 HEK293 Progesterone Receptor (PR) Agonism Beta-lactamase Follow-Up Assay (AID 2283935);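 note: signal loss means lower viability so actives are cytotoxic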
Outline: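 Run multiplexed with the beta-lactamase FRET read, this endpoint measures ATP by CellTiter-Glo luminescence (30 min, room temperature). PR-UAS-bla HEK293T cells received compound 6 hr after plating and were then incubated 16 hr at 37C in 2% stripped serum.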

[13] = TOX21_PR_BLA_Followup_Antagonist_viability: Viability Assessment in the Tox21 HEK293 Progesterone Receptor (PR) Antagonism Beta-lactamase Follow-Up Assay (AID 2283936);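 note: cells exposed to compound with R5020 agonist for 16 h; hits lower the luminescence signal meaning cytotoxicity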
Outline: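 PR-UAS-bla HEK293T cells in medium with 2% charcoal-stripped FBS were treated with compounds plus R5020 for 16 hr at 37C. After the beta-lactamase read, CellTiter-Glo was added to the same wells and luminescence read after 30 min at room temperature.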

PGR (gene 5241) = PGR (gene 5241) (UniProt P06401); assay: TOX21_PR_LUC_Followup_Antagonist: Tox21 HEK293 Progesterone Receptor (PR) Antagonism Luciferase Follow-Up Assay (AID 2283938);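 note: curve fitted upward as signal gain over DMSO baseline despite antagonist label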
Outline: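 HEK293-PR-A-luc cells were precultured 5 days in medium with 10% charcoal-stripped FBS, seeded 3,000/well, then exposed to compounds in DMSO for 16 h at 37C. Luciferase was read by ONE-Glo luminescence after 30 min at room temperature.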

[14] = TOX21_PR_LUC_Followup_Antagonist_viability: Viability Assessment in the Tox21 HEK293 Progesterone Receptor (PR) Antagonism Luciferase Follow-Up Assay (AID 2283940)
Outline: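 Viability counter-readout: cellular ATP measured by luciferase luminescence after 16 h compound exposure at 37C of HEK293-PR-A-luc cells, which had been cultured in charcoal-stripped serum and seeded 5 h beforehand.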

Measured: outcome

Cellular tumor antigen p53 (Homo sapiens), sequence (P04637 whole entry, looked up): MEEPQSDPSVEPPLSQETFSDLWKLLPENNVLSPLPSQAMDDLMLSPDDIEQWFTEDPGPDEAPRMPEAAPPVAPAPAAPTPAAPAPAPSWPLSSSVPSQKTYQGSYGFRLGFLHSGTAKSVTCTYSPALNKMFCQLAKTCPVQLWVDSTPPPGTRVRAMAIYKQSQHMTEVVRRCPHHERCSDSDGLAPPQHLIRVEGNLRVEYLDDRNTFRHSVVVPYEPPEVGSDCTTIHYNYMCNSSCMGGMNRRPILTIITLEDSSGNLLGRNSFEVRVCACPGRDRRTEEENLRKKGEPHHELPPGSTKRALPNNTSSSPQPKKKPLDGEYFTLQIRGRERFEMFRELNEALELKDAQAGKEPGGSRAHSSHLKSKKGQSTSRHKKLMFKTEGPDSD
PGR (gene 5241), sequence (P06401 whole entry, looked up): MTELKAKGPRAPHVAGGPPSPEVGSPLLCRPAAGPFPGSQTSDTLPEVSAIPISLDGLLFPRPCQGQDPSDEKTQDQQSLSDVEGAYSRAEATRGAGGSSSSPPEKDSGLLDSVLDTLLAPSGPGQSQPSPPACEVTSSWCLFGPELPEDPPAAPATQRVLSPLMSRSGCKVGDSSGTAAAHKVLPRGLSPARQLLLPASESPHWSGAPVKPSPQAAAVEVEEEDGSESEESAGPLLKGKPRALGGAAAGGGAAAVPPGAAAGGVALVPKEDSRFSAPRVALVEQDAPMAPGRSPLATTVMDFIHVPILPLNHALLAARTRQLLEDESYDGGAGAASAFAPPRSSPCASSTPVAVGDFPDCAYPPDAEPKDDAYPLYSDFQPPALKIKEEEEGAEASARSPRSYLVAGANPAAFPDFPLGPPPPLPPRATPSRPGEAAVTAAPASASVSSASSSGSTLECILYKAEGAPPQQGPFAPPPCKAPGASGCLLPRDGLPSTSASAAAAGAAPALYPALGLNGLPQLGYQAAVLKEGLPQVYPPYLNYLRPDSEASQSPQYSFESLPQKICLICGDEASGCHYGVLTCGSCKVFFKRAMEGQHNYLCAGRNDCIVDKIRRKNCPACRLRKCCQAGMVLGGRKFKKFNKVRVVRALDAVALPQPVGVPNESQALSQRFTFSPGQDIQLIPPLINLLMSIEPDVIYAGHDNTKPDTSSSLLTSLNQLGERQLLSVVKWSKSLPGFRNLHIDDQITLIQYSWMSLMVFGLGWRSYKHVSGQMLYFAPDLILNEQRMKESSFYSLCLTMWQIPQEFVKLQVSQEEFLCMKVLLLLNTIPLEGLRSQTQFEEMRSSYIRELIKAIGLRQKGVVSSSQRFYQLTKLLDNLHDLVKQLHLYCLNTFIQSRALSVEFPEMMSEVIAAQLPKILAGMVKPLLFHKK

O=C1C(O)=C(O)C(=O)C(O)=C1O
inactive: [1] | [2] | [3] | [4] | [5] | [6]

CC(=O)Oc1ccc(C(=C2CCCCC2)c2ccc(OC(C)=O)cc2)cc1
inactive: [1] | [2] | [3] | [4] | [7] | [8]

Nc1ccc(N=Nc2ccccc2)c(N)c1
inactive: [1] | [2] | [3] | [4] | [7] | [6] | [8]

CC=C1[C@H]2C=C(C)C[C@]1(N)c1ccc(=O)[nH]c1C2
inactive: [1] | [2] | [3] | [4] | [5] | [6]

CCCCCCCCCCCCCCNCCO
inactive: [1] | [2] | [3] | [4] | [5] | [6]

Clc1cccc(Cl)c1NC1=NCCN1
not listed: [5] | [12] | [13] | PGR (gene 5241) | [14]
inactive: all other assays above

CCCCN1CCCC1C(=O)Nc1c(C)cc(C)cc1C (centres undefined)
not listed: [5] | [9] | [10] | [11]
inactive: all other assays above

CCn1cc(C(=O)O)c(=O)c2cnc(N3CCCC3)nc21
inactive: [1] | [2] | [3] | [4] | [5] | [6]

CC(Cl)=CCCl
inactive: [1] | [2] | [3] | [4] | [7] | [8]
